Several values for one entry are separate records, joined by “and”; a condition that tells them apart may be missing. Equal entries are not always repeated. Hit rate of the full screen: of about 5,500 compounds, about 2,000 (36%) were called active. Not shown: some 18% with an inconclusive outcome. No stated cut-off is given here; in the data, active means normalized growth mostly below about 0.91 (no sharp cut-off); inconclusive means no clear call, values can overlap the other calls; inactive means mostly above about 0.92. The list shows a part of the results.
Experiment: chemical genetic growth profiling, strain panel (AID 1159580);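 further: tested at 20 µM; growth read once vehicle control cultures reached saturation at 30 °C; 1 = growth at the plate median or of vehicle wells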
Conditions: S. cerevisiae deletion strains, growth OD

Measured: normalized growth

COc1c(O)cccc1O
inactive: locus YAL013W, strain DEP1, stronger effect = lower value 0.993 | locus YAL021C, strain ccr4, stronger effect = lower value 0.997 | locus YAL026C, strain drs2, stronger effect = lower value 1.04 | locus YAL030W, strain snc1, stronger effect = lower value 1.02 | locus YBL061C, strain skt5, stronger effect = lower value 1.02 | locus YBR009C, strain hhf1, stronger effect = lower value 1.01 | locus YBR021W, strain FUR4, stronger effect = lower value 1.04 | locus YBR023C, strain chs3, stronger effect = lower value 1.02 | locus YBR171W, strain sec66, stronger effect = lower value 1.03 | locus YBR229C, strain ROT2, stronger effect = lower value 1.01 | locus YBR231C, strain swc5, stronger effect = lower value 1.03 | locus YBR279W, strain paf1, stronger effect = lower value 1.02 | locus YCL011C, strain gbp2, stronger effect = lower value 1.04 | locus YCL016C, strain dcc1, stronger effect = lower value 1.02 | locus YCL029C, strain bik1, stronger effect = lower value 1.01 | locus YCL061C, strain MRC1, stronger effect = lower value 1.02 | locus YCL069W, strain vba3, stronger effect = lower value 1.03 | locus YCR088W, strain abp1, stronger effect = lower value 1.02 | locus YDL005C, strain med2, stronger effect = lower value 1.03 | locus YDL035C, strain GPR1, stronger effect = lower value 1.02 | locus YDL040C, strain nat1, stronger effect = lower value 1.01 | locus YDL074C, strain BRE1, stronger effect = lower value 1.09 | locus YDL101C, strain DUN1, stronger effect = lower value 1.01 | locus YDL134C, strain PPH21, stronger effect = lower value 1.06 | locus YDL185W, strain tfp1, stronger effect = lower value 1.02 | locus YDL192W, strain arf1, stronger effect = lower value 1.04 | locus YDR001C, strain nth1, stronger effect = lower value 1.02 | locus YDR069C, strain doa4, stronger effect = lower value 1.02 | locus YDR101C, strain arx1, stronger effect = lower value 1 | locus YDR137W, strain rgp1, stronger effect = lower value 1.04 | locus YDR150W, strain NUM1, stronger effect = lower value 0.999 | locus YDR159W, strain sac3, stronger effect = lower value 1.02 | locus YDR162C, strain NBP2, stronger effect = lower value 1.03 | locus YDR195W, strain ref2 1.02 | locus YDR297W, strain sur2, stronger effect = lower value 1.05 | locus YDR318W, strain mcm21, stronger effect = lower value 1.03 | locus YDR334W, strain swr1, stronger effect = lower value 1.03 | locus YDR335W, strain msn5, stronger effect = lower value 1.03 | locus YDR388W, stronger effect = lower value 0.996 | locus YDR392W, strain spt3, stronger effect = lower value 1.02 | locus YDR502C, strain sam2, stronger effect = lower value 1.03 | locus YEL003W, strain gim4, stronger effect = lower value 1.02 | locus YEL037C, strain rad23, stronger effect = lower value 1.02 | locus YEL061C, strain CIN8 (second series), stronger effect = lower value 1.02 | locus YEL061C, strain CIN8, stronger effect = lower value 0.973 | locus YER015W, strain faa2, stronger effect = lower value 1.02 | locus YER016W, strain bim1, stronger effect = lower value 1.02 | locus YER110C, stronger effect = lower value 1.02 | locus YER111C, strain swi4, stronger effect = lower value 1.02 | locus YER155C, strain BEM2 (second series), stronger effect = lower value 1.01 | locus YER155C, strain BEM2, stronger effect = lower value 0.997 | locus YER167W, strain BCK2, stronger effect = lower value 0.98 | locus YFR010W, strain ubp6, stronger effect = lower value 1.03 | locus YGL078C, strain dbp3, stronger effect = lower value 1.04 | locus YGL086W, strain mad1, stronger effect = lower value 1.03 | locus YGL167C, strain pmr1, stronger effect = lower value 1.03 | locus YGL173C, strain kem1, stronger effect = lower value 1.02 | locus YGL227W, strain vid30, stronger effect = lower value 1.02 | locus YGL240W, strain doc1, stronger effect = lower value 1.02 | locus YGL248W, strain PDE1, stronger effect = lower value 1.04 | locus YGL253W, strain hxk2, stronger effect = lower value 1.05 | locus YGR135W, strain pre9, stronger effect = lower value 1.04 | locus YGR252W, strain gcn5, stronger effect = lower value 1.13 | locus YHR013C, strain ard1, stronger effect = lower value 1.04 | locus YHR027C, strain rpn1, stronger effect = lower value 1.02 | locus YHR030C, strain SLT2, stronger effect = lower value 1.01 and 1.06 | locus YHR079C, strain IRE1 (second series), stronger effect = lower value 1.01 | locus YHR079C, strain IRE1, stronger effect = lower value 1.05 | locus YHR094C, strain hxt1, stronger effect = lower value 1.01 | locus YHR129C, strain ARP1, stronger effect = lower value 0.99 | locus YHR142W, strain chs7, stronger effect = lower value 1.07 | locus YHR200W, strain rpn10, stronger effect = lower value 1.02 | locus YIL066C, strain RNR3, stronger effect = lower value 1.01 | locus YIL073C, strain SPO22, stronger effect = lower value 1.14 | locus YIL125W, strain kgd1, stronger effect = lower value 1 | locus YIR030C, strain dcg1, stronger effect = lower value 1.02 | locus YJL092W, strain hpr5, stronger effect = lower value 1.02 | locus YJL095W, strain BCK1 (second series), stronger effect = lower value 1.02 | locus YJL095W, strain BCK1, stronger effect = lower value 1.11 and 1.04 | locus YJL115W, strain asf1, stronger effect = lower value 1.04 | locus YJL129C, strain trk1, stronger effect = lower value 1.06 | locus YJL134W, strain LCB3, stronger effect = lower value 0.999 | locus YJL154C, strain vps35, stronger effect = lower value 1.02 | locus YJL164C, strain tpk1, stronger effect = lower value 1.02 | locus YJL166W, strain qcr8, stronger effect = lower value 1.03 | locus YJL168C, strain set2, stronger effect = lower value 1.01 | locus YJL187C, strain SWE1 (second series), stronger effect = lower value 1.03
